From the supplement of paper PMC10849652
Of roughly 7,900 targets only a part is listed; those with a hit were picked by preference. About 0.6% of all pairs of compound and target were hits.

How the values were obtained:
Experiment in all cases: log2 fold change, soluble protein after heating vs DMSO (PISA); higher = thermal stabilisation; K562 cells, 10 uM, 30 min; active = over 0.2 and 3.5 SD of the protein, either way, in both replicates (recomputed)
[1] = compound: CC1=C(C=C(C=C1)NC(=O)C2=CC(=CC=C2)C(C)(C)C#N)NC3=CC4=C(C=C3)N=CN(C4=O)C
Outline: (§1)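 K562 cells at 2×10^6 cells/mL were given 10 μM compound for 30 min. Aliquots then went through 3 min of heating across 48°C-58°C, were pooled, and were extracted in PBS with 0.5% NP-40 at 4°C, and the supernatant after 21,000xg for 90 min was quantified by TMTpro 16plex LC-MS/MS with channel sums equalised. Thermal stability relative to control samples, from duplicates, is given as log2 fold change.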

[2] = compound: CC1=C(C=C(C=C1)NC(=O)C2=CC(=CC=C2)N(C)C)NC(=O)C3=CC=C(C=C3)O
Outline: as §1

[3] = compound: CC1=CC=C(C=C1)SC2=C3C=C(SC3=CN=C2)C(=O)N
Outline: as §1

[4] = compound: CC1=NC(=CC=C1)C2=C(N=C(N2)C(C)(C)C)C3=CC4=NC=CN=C4C=C3
Outline: as §1

Nexturastat A = compound: CCCCN(Cc1ccc(C(=O)NO)cc1)C(=O)Nc1ccccc1 [Nexturastat A]
Outline: as §1

vemurafenib = compound: CCCS(=O)(=O)Nc1ccc(F)c(C(=O)c2c[nH]c3ncc(-c4ccc(Cl)cc4)cc23)c1F [vemurafenib]
Outline: as §1

[5] = compound: CCCS(=O)(=O)Nc1ccc(F)c(C(=O)c2c[nH]c3ncc(Cl)cc23)c1F
Outline: as §1

[6] = compound: CCCc1cc(C)[nH]c(=O)c1CNC(=O)c1cc(-c2ccnc(N3CCN(C)CC3)c2)cc2c1cnn2C(C)C
Outline: as §1

givinostat = compound: CCN(CC)Cc1ccc2cc(COC(=O)Nc3ccc(C(=O)NO)cc3)ccc2c1 [givinostat]
Outline: as §1

barasertib = compound: CCN(CCCOc1ccc2c(Nc3cc(CC(=O)Nc4cccc(F)c4)[nH]n3)ncnc2c1)CCOP(=O)(O)O [barasertib]
Outline: as §1

[7] = compound: CC[C@@H]1C(=O)N(C)c2cnc(Nc3ccc(C(=O)NC4CCN(C)CC4)cc3OC)nc2N1C1CCCC1
Outline: as §1

volasertib = compound: CC[C@@H]1C(=O)N(C)c2cnc(Nc3ccc(C(=O)N[C@H]4CC[C@H](N5CCN(CC6CC6)CC5)CC4)cc3OC)nc2N1C(C)C [volasertib]
Outline: as §1

[8] = compound: CC[C@H](C)N1C=C(C2=C(C=C(C=C21)C3=CN=C(C=C3)N4CCNCC4)C(=O)NCC5=C(C=C(NC5=O)C)C)C
Outline: as §1

epoxomicin = compound: CC[C@H](C)[C@@H](C(=O)N[C@@H]([C@@H](C)O)C(=O)N[C@@H](CC(C)C)C(=O)[C@]1(CO1)C)NC(=O)[C@H]([C@@H](C)CC)N(C)C(=O)C [epoxomicin]
Outline: as §1

[9] = compound: CCn1c(C(=O)N(C2CC2)C2CC2)cc2c3c(ncn3C)c(Nc3cc(C)n(C)n3)nc21
Outline: as §1

[10] = compound: CCn1cc(-c2ccnc3[nH]c(-c4cccc(CN(C)C)c4)cc23)c(-c2ccc(NC(=O)N(C)C)cc2)n1
Outline: as §1

[11] = compound: CN(C)CC(=O)Nc1ccc2[nH]c(=O)c3ccccc3c2c1
Outline: as §1

rosiglitazone = compound: CN(CCOC1=CC=C(C=C1)C[C@H]2C(=O)NC(=O)S2)C3=CC=CC=N3 (racemic) [rosiglitazone]
Outline: as §1

[12] = compound: CN1C2=C(C3=C1C(=O)N(N=C3)CC4=CC(=CC=C4)N)SC(=C2)S(=O)C
Outline: as §1

[13] = compound: CN1CCC(CNc2ccc3ncc(-c4cccc(OC(F)(F)F)c4)n3n2)CC1
Outline: as §1

Measured: log2 fold change

RPS21 (UniProt P63220)
active: volasertib 0.238
inactive: [1] -0.007 | [2] 0.01 | [3] -0.042 | [4] -0.007 | Nexturastat A -0.033 | vemurafenib -0.077 | [5] -0.072 | [6] -0.038 | givinostat -0.015 | barasertib -0.016 | [7] 0.089 | [8] -0.04 | epoxomicin 0.028 | [9] 0.028 | [10] 0.055 | [11] -0.045 | rosiglitazone -0.019 | [12] -0.004 | [13] 0.073

SAAL1 (UniProt Q96ER3)
Sequence of UniProt Q96ER3 (Q96ER3 whole entry, looked up): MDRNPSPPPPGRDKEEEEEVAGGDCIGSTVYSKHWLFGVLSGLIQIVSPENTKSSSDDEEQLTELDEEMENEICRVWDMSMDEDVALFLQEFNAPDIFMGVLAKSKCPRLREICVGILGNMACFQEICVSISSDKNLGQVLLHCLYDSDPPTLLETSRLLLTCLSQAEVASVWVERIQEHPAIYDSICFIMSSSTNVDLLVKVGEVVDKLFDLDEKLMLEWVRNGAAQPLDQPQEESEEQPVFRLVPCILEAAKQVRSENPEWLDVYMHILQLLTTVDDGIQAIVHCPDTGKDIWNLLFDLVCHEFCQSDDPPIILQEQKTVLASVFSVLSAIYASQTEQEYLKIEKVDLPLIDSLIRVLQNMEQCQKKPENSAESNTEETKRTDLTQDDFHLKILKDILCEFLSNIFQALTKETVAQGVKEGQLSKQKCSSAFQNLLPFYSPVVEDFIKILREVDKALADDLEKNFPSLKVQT
active: volasertib -0.245
inactive: [1] 0.004 | [2] -0.008 | [3] 0.006 | [4] 0.009 | Nexturastat A -0.078 | vemurafenib -0.017 | [5] 0.035 | [6] -0.014 | givinostat -0.059 | barasertib 0.046 | [7] -0.167 | [8] 0.001 | epoxomicin 0.025 | [9] -0.038 | [10] 0.025 | [11] -0.025 | rosiglitazone 0.051 | [12] -0.012 | [13] -0.219

RPA3 (UniProt P35244)
Sequence of UniProt P35244 (P35244 whole entry, looked up): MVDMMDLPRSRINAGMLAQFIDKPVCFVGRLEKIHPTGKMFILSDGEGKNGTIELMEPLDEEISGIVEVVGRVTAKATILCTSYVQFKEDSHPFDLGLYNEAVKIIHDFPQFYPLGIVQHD
inactive: [1] 0.076 | [2] -0.059 | [3] 0.111 | [4] 0.014 | Nexturastat A 0.091 | [5] 0.053 | [6] -0.044 | givinostat -0.109 | barasertib 0.066 | [7] -0.006 | volasertib -0.056 | [8] -0.002 | epoxomicin 0.06 | [9] 0.021 | [10] -0.044 | [11] 0.163 | rosiglitazone 0.003 | [12] -0.054 | [13] 0.039
active: vemurafenib 0.298

RNF14 (UniProt Q9UBS8)
Sequence of UniProt Q9UBS8 (Q9UBS8 whole entry, looked up): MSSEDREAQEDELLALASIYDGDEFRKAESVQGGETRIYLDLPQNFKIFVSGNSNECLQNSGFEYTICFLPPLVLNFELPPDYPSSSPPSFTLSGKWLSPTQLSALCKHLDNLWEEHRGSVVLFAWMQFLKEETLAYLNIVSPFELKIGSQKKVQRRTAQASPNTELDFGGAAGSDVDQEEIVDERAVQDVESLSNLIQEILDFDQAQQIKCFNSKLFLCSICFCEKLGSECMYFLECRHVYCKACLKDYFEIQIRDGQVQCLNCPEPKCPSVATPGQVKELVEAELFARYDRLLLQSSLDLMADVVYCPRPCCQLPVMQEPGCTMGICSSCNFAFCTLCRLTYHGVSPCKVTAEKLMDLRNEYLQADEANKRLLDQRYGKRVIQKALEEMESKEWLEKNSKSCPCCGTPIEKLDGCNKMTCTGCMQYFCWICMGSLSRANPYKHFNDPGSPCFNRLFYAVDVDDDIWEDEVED
active: volasertib -0.288
inactive: [1] 0.039 | [2] -0.034 | [3] 0.004 | [4] 0.05 | Nexturastat A -0.04 | vemurafenib 0.026 | [5] 0.04 | [6] 0.029 | givinostat -0.07 | barasertib 0.036 | [7] -0.054 | [8] 0.037 | epoxomicin -0.075 | [9] 0.002 | [10] -0.032 | [11] -0.019 | rosiglitazone 0.032 | [12] -0.049 | [13] -0.025

RAVER1 (UniProt E9PAU2)
active: volasertib -1.93
inactive: [1] 0.144 | [2] -0.075 | [3] -0.025 | [4] 0.144 | Nexturastat A -0.046 | vemurafenib -0.1 | [5] 0.067 | [6] 0.293 | givinostat 0.131 | barasertib 0.099 | [7] -0.222 | [8] 0.13 | epoxomicin 0.147 | [9] -0.058 | [10] -0.006 | [11] 0.174 | rosiglitazone 0.056 | [12] -0.007 | [13] -0.375

RBM25 (UniProt P49756)
Sequence of UniProt P49756 (P49756 whole entry, looked up): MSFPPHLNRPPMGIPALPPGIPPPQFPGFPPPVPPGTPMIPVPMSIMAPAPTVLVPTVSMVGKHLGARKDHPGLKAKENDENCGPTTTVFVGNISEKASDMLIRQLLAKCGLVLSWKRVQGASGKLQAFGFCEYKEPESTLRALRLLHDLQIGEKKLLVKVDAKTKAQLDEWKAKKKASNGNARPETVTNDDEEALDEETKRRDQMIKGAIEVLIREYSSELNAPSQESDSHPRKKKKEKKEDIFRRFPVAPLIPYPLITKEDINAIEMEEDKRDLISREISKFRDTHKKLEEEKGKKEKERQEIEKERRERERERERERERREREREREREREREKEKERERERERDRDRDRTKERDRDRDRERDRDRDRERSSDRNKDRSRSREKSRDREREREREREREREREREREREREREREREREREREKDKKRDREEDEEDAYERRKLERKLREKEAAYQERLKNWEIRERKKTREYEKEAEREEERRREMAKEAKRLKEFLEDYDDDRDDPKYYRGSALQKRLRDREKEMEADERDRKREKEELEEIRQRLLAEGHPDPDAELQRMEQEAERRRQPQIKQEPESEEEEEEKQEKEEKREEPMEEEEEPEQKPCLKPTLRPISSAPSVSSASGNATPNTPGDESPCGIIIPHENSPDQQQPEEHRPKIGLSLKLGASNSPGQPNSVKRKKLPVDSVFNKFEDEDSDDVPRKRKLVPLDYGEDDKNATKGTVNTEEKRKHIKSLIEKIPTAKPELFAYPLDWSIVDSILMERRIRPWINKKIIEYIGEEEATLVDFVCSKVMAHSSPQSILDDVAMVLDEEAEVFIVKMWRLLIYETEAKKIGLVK
inactive: [1] -0.032 | [2] 0.017 | [3] -0.007 | [4] -0.074 | Nexturastat A 0.02 | vemurafenib 0.019 | [5] 0 | [6] -0.093 | givinostat 0.202 | barasertib 0.035 | [7] 0.024 | volasertib -0.239 | [8] -0.019 | epoxomicin 0.015 | [9] -0.104 | [10] 0.074 | [11] 0.041 | rosiglitazone -0.019 | [12] 0.086 | [13] -0.07

RTF2 (UniProt Q9BY42)
Sequence of UniProt Q9BY42 (Q9BY42 whole entry, looked up): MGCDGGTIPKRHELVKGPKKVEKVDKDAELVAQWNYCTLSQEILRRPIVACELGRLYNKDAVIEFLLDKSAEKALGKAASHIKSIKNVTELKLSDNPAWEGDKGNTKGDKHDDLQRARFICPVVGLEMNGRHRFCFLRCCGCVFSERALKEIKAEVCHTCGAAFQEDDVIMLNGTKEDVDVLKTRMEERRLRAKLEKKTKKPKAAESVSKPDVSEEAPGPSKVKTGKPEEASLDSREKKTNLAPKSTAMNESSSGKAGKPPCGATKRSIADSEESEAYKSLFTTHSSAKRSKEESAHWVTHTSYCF
inactive: [1] 0 | [2] -0.028 | [3] 0.019 | [4] 0.04 | Nexturastat A 0.004 | vemurafenib 0.129 | [5] 0.044 | [6] -0.019 | givinostat 0.017 | barasertib 0.072 | [7] -0.18 | [8] 0.003 | epoxomicin 0.118 | [9] -0.049 | [10] 0.012 | [11] 0.005 | rosiglitazone -0.055 | [12] -0.017 | [13] 0.161
active: volasertib -0.45

RPS13 (UniProt P62277)
inactive: [1] 0.006 | [2] 0.022 | [3] -0.044 | [4] -0.057 | Nexturastat A 0.119 | vemurafenib -0.144 | [5] -0.09 | [6] 0.091 | givinostat 0.045 | barasertib -0.101 | [7] 0.219 | volasertib 0.567 | [8] 0.035 | epoxomicin -0.324 | [9] 0.055 | [10] 0.236 | [11] -0.066 | rosiglitazone -0.12 | [12] 0.219 | [13] 0.243

SCG3 (UniProt Q8WXD2)
Sequence of UniProt Q8WXD2 (Q8WXD2 whole entry, looked up): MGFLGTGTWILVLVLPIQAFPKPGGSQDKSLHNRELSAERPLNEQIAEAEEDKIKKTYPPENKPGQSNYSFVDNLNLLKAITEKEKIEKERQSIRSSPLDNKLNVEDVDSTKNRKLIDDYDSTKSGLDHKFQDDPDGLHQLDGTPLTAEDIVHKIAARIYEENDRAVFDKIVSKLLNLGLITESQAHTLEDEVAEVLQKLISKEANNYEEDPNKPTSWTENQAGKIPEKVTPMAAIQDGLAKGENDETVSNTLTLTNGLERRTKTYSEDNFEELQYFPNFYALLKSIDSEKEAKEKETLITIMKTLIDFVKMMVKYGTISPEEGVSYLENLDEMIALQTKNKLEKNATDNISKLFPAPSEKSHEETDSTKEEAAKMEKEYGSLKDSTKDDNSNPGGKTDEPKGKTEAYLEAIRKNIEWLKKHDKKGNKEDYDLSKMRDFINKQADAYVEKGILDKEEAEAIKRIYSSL
inactive: [1] 0.134 | [2] -0.105 | [3] -0.011 | [4] -0.05 | Nexturastat A -0.071 | vemurafenib 0.027 | [5] -0.041 | [6] 0.11 | givinostat -0.043 | barasertib 0.013 | [7] 0.04 | volasertib 0.134 | [8] -0.013 | epoxomicin -0.119 | [9] 0.048 | [10] 0.035 | [11] -0.099 | rosiglitazone -0.027 | [12] -0.116
active: [13] 0.6

SH3GL1 (UniProt Q99961)
Sequence of UniProt Q99961 (Q99961 whole entry, looked up): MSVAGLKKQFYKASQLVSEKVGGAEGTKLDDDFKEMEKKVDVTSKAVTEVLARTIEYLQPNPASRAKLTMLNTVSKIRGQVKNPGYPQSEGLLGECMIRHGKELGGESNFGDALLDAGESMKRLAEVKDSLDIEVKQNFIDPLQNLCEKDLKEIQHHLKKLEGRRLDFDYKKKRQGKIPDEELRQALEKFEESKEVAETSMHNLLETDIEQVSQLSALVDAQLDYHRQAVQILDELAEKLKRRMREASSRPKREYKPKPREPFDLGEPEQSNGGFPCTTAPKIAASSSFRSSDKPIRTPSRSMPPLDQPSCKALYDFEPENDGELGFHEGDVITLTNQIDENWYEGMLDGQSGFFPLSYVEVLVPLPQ
inactive: [1] 0.022 | [2] -0.077 | [3] 0.06 | [4] 0.021 | Nexturastat A 0.141 | vemurafenib 0.1 | [5] 0.1 | [6] 0.037 | givinostat 0.024 | barasertib 0.084 | [7] -0.137 | [8] 0.082 | epoxomicin 0.008 | [9] -0.077 | [10] -0.028 | [11] 0.091 | rosiglitazone 0.062 | [12] -0.006 | [13] -0.196
active: volasertib -0.459

RPL38 (UniProt P63173)
inactive: [1] 0.032 | [2] 0.017 | [3] -0.038 | [4] -0.045 | Nexturastat A 0.075 | vemurafenib -0.003 | [5] 0.006 | [6] 0.069 | givinostat -0.054 | barasertib -0.025 | [7] 0.076 | volasertib 0.187 | [8] 0.033 | epoxomicin -0.062 | [9] -0.022 | [10] -0.03 | [11] -0.02 | rosiglitazone -0.012 | [12] -0.004 | [13] 0.052

RRAGB (UniProt Q5VZM2)
Sequence of UniProt Q5VZM2 (Q5VZM2 whole entry, looked up): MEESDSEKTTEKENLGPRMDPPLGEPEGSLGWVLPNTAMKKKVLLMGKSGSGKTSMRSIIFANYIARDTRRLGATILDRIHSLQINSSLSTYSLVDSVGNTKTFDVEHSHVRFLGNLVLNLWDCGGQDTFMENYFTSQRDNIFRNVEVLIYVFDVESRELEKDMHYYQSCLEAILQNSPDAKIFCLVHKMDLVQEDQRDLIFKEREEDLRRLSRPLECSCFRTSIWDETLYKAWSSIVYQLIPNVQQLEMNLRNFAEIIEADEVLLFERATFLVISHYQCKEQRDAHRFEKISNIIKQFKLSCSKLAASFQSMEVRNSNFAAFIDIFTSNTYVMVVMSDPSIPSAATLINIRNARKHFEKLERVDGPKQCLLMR
inactive: [1] 0.013 | [2] 0.018 | [3] 0.011 | [4] -0.01 | Nexturastat A -0.071 | vemurafenib 0.001 | [5] 0.028 | [6] -0.023 | givinostat -0.044 | barasertib -0.004 | [7] 0 | volasertib 0.011 | [8] -0.017 | epoxomicin 0.047 | [9] 0.015 | [10] -0.041 | [11] -0.027 | rosiglitazone -0.015 | [12] -0.022 | [13] -0.191

RSRC2 (UniProt Q7L4I2)
Sequence of UniProt Q7L4I2 (Q7L4I2 whole entry, looked up): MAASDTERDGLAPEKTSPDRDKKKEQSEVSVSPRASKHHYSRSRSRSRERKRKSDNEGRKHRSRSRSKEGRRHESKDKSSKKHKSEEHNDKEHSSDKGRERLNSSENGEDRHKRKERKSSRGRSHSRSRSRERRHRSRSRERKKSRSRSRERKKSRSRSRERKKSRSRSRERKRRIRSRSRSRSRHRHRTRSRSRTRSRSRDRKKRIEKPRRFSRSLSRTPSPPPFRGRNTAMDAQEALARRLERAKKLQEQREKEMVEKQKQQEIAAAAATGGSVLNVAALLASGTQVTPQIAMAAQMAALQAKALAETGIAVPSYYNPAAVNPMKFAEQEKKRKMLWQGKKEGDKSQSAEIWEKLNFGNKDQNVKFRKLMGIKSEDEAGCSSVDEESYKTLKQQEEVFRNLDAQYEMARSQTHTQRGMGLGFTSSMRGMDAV
inactive: [1] -0.048 | [2] 0.04 | [3] -0.058 | [4] 0 | Nexturastat A 0.015 | vemurafenib 0.007 | [5] 0.003 | [6] -0.063 | givinostat -0.013 | barasertib 0.01 | [7] 0.003 | volasertib -0.032 | [8] -0.022 | epoxomicin 0.031 | [9] 0.006 | [10] -0.043 | [11] 0.007 | rosiglitazone 0.008 | [12] -0.028 | [13] -0.025

RAC1 (UniProt P63000)
inactive: [1] 0.14 | [2] -0.002 | [3] -0.055 | [4] 0.241 | Nexturastat A -0.021 | vemurafenib -0.046 | [5] -0.008 | [6] 0.032 | givinostat -0.059 | barasertib -0.026 | [7] -0.024 | volasertib 0.03 | [8] 0.026 | epoxomicin 0.019 | [9] 0.019 | [10] 0.044 | [11] 0.05 | rosiglitazone 0.069 | [12] -0.067
active: [13] 0.35

RPS27A (UniProt P62979)
inactive: [1] -0.023 | [2] -0.011 | [3] -0.179 | [4] -0.075 | Nexturastat A 0.368 | vemurafenib -0.126 | [5] -0.224 | [6] 0.152 | givinostat -0.109 | barasertib -0.119 | [7] -0.061 | volasertib 0.36 | [8] 0.05 | epoxomicin -0.078 | [9] 0.021 | [10] 0.033 | [11] -0.153 | rosiglitazone -0.145 | [12] 0.155 | [13] 0.194

RPS18 (UniProt P62269)
inactive: [1] -0.014 | [2] 0 | [3] -0.049 | [4] -0.061 | Nexturastat A 0.148 | vemurafenib -0.125 | [5] -0.04 | [6] -0.01 | givinostat 0.021 | barasertib -0.067 | [7] 0.158 | volasertib 0.3 | [8] -0.011 | epoxomicin -0.111 | [9] -0.029 | [10] 0.057 | [11] -0.036 | rosiglitazone -0.11 | [12] 0.096 | [13] 0.11
